The text below walks through data of PubChem BioAssay.

Chain of Albumin (Bos taurus) (P02769 whole entry, looked up): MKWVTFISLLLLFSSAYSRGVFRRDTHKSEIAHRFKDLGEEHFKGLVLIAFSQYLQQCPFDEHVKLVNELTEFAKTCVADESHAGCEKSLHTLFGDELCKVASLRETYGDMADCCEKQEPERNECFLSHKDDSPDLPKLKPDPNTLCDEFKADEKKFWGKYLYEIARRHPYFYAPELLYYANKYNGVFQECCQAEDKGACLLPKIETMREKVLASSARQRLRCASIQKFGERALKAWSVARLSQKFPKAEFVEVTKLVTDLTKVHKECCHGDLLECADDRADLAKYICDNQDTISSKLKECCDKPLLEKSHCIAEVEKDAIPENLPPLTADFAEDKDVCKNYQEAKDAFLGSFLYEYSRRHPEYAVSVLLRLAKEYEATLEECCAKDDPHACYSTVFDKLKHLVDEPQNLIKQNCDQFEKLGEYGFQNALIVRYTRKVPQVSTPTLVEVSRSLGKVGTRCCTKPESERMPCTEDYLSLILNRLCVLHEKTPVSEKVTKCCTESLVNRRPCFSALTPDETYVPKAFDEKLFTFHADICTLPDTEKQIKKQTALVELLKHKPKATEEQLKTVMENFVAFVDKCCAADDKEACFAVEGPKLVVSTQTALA

This experiment has as its target Albumin (Bos taurus) (UniProt P02769). Description: compounds binding labelled BSA control protein – biochemical, small-molecule microarray, Alexa647 label, 635/667 nm fluorescence, artefact control for SMM control protein annotation, profiling panel (AID 1118).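 Also: score merges 667 nm emission intensity and signal-to-noise per printed compound spot.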 The settings on record: BSA-A647 binding, fluorescence 635 nm, higher = more signal.
Regarding `O=C(O)C1=CC[C@H]2C(=O)N(c3ccccc3)C(=O)[C@@H]12`, the composite z-score was 0.342.
In the case of `CCc1cccc(NC(=O)O[C@H]2[C@H](OC(=O)Nc3ccccc3-c3ccccc3)[C@H](OC(=O)Nc3ccccc3-c3ccccc3)[C@@H](OC)O[C@@H]2CO)c1` it was 0.715; in that of `C=C(COC)/C(=C/C[C@@H](OC(C)=O)c1cccc(OCCO)c1)c1cnc2ccccc2c1`, 0.238; in that of `Cc1ccc(S[C@]2(C(=O)NCc3ccccc3)CC(=O)N(Cc3ccccc3C(F)(F)F)[C@@H]2c2ccc(CO)cc2I)cc1`, 0.269.
Take `COCCOC(=O)N1C(=O)[C@@]2(c3cc(C#CC4(O)CCCCCC4)ccc31)[C@H](C(N)=O)[C@H]1C(=O)O[C@H](c3ccccc3)[C@H](c3ccccc3)N1[C@@H]2c1ccc(OCCO)cc1`: the composite z-score was 0.736.
In the case of `COc1c(C)cc(-c2cc3c(c(CCc4ccccc4)n2)[Si](C(C)C)(C(C)C)O[C@H]3c2ccccc2)cc1C` it was -0.0598; in that of `COC(=O)[C@@]1(Cc2ccc(F)cc2)[C@H]2c3cc(C(=O)N(C)C)n(Cc4cccc5ccccc45)c3C[C@H]2CN1C(=O)c1ccccc1`, 0.617; in that of `CC(C)C[C@@H]1NC(=O)[C@@H]2C[C@H](C(=O)NCCCCCNC(=O)CS)[C@H](c3ccc(O)cc3)N2C1=O`, -0.0368.
Regarding `C=C[C@@H](CO)NS(=O)(=O)c1ccc(Br)cc1`, the composite z-score turned out to be 0.225.
In turn, `COC(=O)[C@@]1(Cc2ccc(F)cc2)[C@H]2c3cc(C(=O)N(C)C)n(CCF)c3C[C@H]2CN1C(=O)c1ccccc1` returned a composite z-score of 0.914.
In the case of `COC(=O)[C@@]1(Cc2ccccc2)[C@H]2c3cc(C(=O)N(C)C)n(Cc4nc5ccccc5[nH]4)c3C[C@H]2CN1C(=O)c1ccccc1` it was 1.01.
